This passage reports log2 fold change results from the supplement of paper PMC10849652.

Targets with a hit are over-represented here; the source holds about 7,900 in all. About 0.6% of all pairs of compound and target were hits. Values without a mark were called inactive.

Sequence of UniProt P35244 (P35244 whole entry, looked up): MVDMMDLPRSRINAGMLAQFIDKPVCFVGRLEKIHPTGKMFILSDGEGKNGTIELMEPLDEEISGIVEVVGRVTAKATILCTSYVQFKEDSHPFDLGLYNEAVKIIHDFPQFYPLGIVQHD
Sequence of UniProt Q5T160 (Q5T160 whole entry, looked up): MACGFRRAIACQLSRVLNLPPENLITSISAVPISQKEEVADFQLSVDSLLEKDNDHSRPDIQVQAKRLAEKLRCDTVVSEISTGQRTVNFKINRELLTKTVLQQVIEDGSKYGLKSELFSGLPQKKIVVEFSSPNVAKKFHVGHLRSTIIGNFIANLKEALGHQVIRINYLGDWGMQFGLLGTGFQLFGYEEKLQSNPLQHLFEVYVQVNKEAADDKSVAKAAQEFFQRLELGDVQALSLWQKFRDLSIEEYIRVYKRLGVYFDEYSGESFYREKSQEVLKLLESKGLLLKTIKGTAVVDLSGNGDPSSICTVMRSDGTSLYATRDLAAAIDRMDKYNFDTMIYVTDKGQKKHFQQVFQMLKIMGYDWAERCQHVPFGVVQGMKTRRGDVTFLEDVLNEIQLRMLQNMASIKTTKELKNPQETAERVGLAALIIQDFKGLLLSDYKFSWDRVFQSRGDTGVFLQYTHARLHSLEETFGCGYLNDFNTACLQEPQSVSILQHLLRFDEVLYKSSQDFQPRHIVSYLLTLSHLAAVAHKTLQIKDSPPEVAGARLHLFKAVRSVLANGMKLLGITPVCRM
Sequence of UniProt P61586 (P61586 whole entry, looked up): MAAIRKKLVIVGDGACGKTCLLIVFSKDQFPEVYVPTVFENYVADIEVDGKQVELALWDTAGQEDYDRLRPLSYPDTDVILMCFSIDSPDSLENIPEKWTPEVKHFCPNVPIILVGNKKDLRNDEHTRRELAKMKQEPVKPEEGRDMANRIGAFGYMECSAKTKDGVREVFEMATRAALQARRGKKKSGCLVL
Sequence of UniProt Q8IZV5 (Q8IZV5 whole entry, looked up): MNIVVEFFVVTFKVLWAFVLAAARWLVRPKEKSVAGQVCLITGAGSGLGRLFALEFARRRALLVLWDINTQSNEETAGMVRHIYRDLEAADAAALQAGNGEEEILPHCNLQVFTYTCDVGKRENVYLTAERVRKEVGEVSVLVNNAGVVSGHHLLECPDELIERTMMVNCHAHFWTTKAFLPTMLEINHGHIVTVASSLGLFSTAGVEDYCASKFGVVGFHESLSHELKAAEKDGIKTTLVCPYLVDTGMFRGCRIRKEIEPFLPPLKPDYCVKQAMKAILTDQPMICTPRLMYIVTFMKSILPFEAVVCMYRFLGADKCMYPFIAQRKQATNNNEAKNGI
Sequence of UniProt Q96T51 (Q96T51 whole entry, looked up): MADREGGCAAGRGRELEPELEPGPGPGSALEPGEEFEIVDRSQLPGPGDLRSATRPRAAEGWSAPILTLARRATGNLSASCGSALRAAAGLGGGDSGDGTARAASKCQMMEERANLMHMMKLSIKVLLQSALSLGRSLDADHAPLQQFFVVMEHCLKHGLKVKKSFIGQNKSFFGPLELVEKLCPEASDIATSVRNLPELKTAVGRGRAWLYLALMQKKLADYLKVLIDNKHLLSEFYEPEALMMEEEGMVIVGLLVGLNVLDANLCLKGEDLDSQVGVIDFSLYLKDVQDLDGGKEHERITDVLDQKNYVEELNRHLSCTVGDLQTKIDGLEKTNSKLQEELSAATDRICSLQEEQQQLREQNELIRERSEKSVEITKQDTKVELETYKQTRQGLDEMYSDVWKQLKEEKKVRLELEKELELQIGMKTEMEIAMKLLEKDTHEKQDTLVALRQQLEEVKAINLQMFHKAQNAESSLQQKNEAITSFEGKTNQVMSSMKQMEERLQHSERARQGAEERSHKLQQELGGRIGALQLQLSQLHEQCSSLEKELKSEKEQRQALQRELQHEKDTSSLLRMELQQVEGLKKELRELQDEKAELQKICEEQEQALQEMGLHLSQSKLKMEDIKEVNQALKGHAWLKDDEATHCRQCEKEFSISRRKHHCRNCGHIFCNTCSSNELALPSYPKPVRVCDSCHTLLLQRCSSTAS
Sequence of UniProt P51812 (P51812 whole entry, looked up): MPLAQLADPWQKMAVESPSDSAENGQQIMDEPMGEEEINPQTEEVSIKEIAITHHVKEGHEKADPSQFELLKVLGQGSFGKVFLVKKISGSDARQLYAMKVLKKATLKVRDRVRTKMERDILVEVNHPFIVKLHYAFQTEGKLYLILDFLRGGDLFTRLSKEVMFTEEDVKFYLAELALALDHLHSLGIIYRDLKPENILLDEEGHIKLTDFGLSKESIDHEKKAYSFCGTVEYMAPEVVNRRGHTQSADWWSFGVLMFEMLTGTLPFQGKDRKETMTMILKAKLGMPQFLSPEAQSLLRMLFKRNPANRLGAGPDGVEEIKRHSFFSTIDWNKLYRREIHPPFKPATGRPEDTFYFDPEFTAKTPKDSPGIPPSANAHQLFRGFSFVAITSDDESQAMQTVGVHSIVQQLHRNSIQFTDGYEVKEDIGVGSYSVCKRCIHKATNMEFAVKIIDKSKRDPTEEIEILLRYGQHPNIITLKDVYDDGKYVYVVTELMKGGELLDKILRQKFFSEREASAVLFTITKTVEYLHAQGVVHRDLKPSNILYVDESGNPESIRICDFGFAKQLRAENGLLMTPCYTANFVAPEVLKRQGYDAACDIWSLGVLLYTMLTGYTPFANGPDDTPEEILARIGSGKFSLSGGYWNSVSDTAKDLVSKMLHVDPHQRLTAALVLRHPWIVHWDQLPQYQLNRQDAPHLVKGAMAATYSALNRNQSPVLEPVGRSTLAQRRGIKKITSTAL
Sequence of UniProt Q9H4A4 (Q9H4A4 whole entry, looked up): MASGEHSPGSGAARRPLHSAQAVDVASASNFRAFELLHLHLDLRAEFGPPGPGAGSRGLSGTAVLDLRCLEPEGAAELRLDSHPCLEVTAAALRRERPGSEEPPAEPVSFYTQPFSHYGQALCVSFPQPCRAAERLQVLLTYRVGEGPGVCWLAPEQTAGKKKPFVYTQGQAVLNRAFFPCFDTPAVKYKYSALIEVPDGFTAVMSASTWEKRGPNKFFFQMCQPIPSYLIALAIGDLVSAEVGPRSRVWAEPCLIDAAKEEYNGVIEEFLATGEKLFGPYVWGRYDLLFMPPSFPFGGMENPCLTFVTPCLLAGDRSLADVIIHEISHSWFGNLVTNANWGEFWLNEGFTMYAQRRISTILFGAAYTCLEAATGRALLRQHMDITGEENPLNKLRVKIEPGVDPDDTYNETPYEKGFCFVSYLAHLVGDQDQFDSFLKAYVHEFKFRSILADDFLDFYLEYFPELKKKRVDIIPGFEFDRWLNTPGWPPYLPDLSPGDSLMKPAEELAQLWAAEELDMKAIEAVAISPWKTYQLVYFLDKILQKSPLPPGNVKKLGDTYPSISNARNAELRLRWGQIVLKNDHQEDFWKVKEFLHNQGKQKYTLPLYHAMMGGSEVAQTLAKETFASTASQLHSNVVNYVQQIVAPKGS
Sequence of UniProt Q5PRF9 (Q5PRF9 whole entry, looked up): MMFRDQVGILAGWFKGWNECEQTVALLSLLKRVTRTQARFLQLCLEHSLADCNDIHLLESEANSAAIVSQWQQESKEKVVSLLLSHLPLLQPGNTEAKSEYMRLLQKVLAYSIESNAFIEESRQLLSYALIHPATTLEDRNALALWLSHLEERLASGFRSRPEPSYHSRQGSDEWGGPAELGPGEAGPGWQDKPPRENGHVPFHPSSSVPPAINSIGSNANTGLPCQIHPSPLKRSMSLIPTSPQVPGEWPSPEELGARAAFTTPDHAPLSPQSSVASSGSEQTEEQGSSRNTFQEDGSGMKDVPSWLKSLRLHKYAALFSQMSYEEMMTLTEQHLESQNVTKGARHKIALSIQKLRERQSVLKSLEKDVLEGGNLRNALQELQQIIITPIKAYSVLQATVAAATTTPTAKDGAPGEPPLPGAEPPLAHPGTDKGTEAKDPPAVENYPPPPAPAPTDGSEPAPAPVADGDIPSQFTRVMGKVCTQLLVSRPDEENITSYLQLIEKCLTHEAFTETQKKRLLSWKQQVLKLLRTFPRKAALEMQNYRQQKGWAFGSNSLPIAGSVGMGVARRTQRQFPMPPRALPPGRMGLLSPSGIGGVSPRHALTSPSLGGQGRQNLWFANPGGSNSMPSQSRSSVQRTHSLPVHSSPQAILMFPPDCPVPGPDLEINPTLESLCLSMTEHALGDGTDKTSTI
Sequence of UniProt Q96EU6 (Q96EU6 whole entry, looked up): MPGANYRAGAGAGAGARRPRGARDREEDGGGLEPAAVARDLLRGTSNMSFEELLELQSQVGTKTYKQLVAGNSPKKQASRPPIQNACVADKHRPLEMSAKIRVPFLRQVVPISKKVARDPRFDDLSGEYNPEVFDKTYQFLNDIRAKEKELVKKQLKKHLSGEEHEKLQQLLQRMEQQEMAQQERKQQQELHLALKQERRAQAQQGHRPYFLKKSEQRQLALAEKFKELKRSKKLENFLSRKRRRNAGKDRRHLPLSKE
Sequence of UniProt P41440 (P41440 whole entry, looked up): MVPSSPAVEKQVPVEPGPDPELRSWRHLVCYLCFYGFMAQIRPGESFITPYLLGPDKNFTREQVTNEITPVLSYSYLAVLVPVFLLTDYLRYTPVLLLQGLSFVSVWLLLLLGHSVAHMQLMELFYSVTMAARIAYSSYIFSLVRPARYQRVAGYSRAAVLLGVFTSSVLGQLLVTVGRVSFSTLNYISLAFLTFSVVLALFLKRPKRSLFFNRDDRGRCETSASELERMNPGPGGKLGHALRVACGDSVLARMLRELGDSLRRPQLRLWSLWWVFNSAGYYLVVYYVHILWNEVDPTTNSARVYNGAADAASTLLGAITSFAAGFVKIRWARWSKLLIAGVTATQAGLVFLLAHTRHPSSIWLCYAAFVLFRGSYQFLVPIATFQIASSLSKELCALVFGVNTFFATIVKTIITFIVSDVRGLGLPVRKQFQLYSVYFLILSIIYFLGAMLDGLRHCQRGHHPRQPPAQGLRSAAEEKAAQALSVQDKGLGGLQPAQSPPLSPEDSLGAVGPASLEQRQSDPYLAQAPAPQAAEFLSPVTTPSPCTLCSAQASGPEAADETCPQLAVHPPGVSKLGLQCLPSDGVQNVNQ

Compound in this test: CCCCN(Cc1ccc(C(=O)NO)cc1)C(=O)Nc1ccccc1 [Nexturastat A]
The test is described as follows: log2 fold change, soluble protein after heating vs DMSO (PISA); higher = thermal stabilisation; K562 cells, 10 uM, 30 min; active = over 0.2 and 3.5 SD of the protein, either way, in both replicates (recomputed). A digest of the protocol: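 Aliquots of K562 cells (2×10^6 cells/mL) treated with 10 μM compound for 30 min were heated for 3 min over 48°C-58°C. After pooling and extraction in PBS with 0.5% NP-40 at 4°C, soluble protein from a 21,000xg, 90 min spin was quantified by TMTpro 16plex LC-MS/MS with channel sums equalised. Thermal stability is expressed against control samples, from duplicates, as a log2 fold change.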
As for RARS2 (UniProt Q5T160), the log2 fold change is -0.027.

On to RRP36 (UniProt Q96EU6), for which the log2 fold change is 0.24.

On to RCOR1 (UniProt Q9UKL0), for which the log2 fold change was 0.054.

Turning to RBM48 isoform 2 (UniProt Q5RL73), the log2 fold change is 0.04.

With RPS18 (UniProt P62269), the log2 fold change is 0.148.

In the case of RPA3 (UniProt P35244), the log2 fold change is 0.091.

Take RPS6KA3 (UniProt P51812): the log2 fold change was 0.015.

Take RHOXF2 (UniProt Q9BQY4): the log2 fold change is 0.083.

Consider SCAMP2 (UniProt O15127), for which the log2 fold change is -0.061.

For the target SAMD4B (UniProt Q5PRF9), the log2 fold change was 0.202.

On to RNF167 (UniProt Q9H6Y7), for which the log2 fold change was -0.059.

For the target SLC19A1 (UniProt P41440), the log2 fold change was -0.107.

Consider SH2D1B (UniProt O14796), for which the log2 fold change is 0.143.

Regarding RHOA (UniProt P61586), the log2 fold change is 0.039.

Regarding RNPEP (UniProt Q9H4A4), the log2 fold change was -0.023.

With RAB3IL1 (UniProt E9PK89), the log2 fold change is -0.111.

In the case of RDH10 (UniProt Q8IZV5), the log2 fold change is -0.107.

Regarding RAF1 isoform 2 (UniProt P04049), the log2 fold change is 0.077.

In the case of RBBP6 (UniProt Q7Z6E9), the log2 fold change was -0.051.

Regarding ROCK1 (UniProt Q13464), the log2 fold change is 0.093.

RUFY1 (UniProt Q96T51): the log2 fold change is 0.063.

As to SCAMP2 (UniProt H3BUB6), the log2 fold change was 0.12.

With RAD51 (UniProt Q06609), the log2 fold change was 0.001.
